Compound activity deposited in PubChem by National Center for Advancing Translational Sciences (NCATS).
In the library only some 2.9% were active in any assay of this set; here they are far more common.
A549 tox = A549 cytotoxicity, counter-screen for Nrf2 inhibitors | A549 ARE-Fluc cells, CellTiter-Fluor viability, 18-24 h | 390,000 compounds, 0.16% hits | Potency, µM (titrated, usually from 46 µM), without a hit: at the highest dose activity change, negative = cytotoxicity, actives largely listed as inhibitors | AID 504648; note: % is set by controls: 0 for no effect and ±100 for the full control effect
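A549 ARE_Fluc cells in 5% FBS OPTI-MEM were exposed to compounds in concentration-response for 18-24 h at 37 deg C. Viability was read by CellTiter-Fluor fluorescence (Ex 405/Em 525) after 30 min, before the luciferase read.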
Nrf2 inh = inhibitors of Nrf2 signaling. Potency, µM (top dose mostly 46 µM), for the others: at the highest dose activity change, negative = inhibition, hits mostly inhibitors. 360,000 compounds, 2.1% hits. A549 ARE-Fluc reporter, luciferase luminescence, 18-24 h. AID 504444; note: % is set by controls: 0 for no effect and ±100 for the full control effect; nearly all actives have a fitted effect of over 60% in size
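Nrf2 activity is the BugLite luminescence, read 15 min after reagent at room temperature, following CellTiter-Fluor cytotoxicity readout (30 min, 37C). Compound titrations were applied for 18-24 h to 5000 A549 ARE_Fluc cells/well in 5% FBS OPTI-MEM.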
Nrf2 ARE act = Nrf2 pathway activation. AREc32 ARE-luciferase reporter (MCF7-derived line), luminescence, 24 h. Potency, µM (titrated, usually from 46.1 µM), without a hit: at the top dose activation, actives largely listed as activators. 410,000 compounds, 0.31% hits. AID 624171; note: % of control where 0% means no effect; nearly all actives have a fitted effect of over 65% in size
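AREc32_Fluc, 1000 cells/well, OPTI-MEM + 5% FBS, o/n 37 deg C 5% CO2; 23 nL cpd by pin tool, 24 hr; Steady-Glo 30 min RT, luminescence.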
ATXN2 expr inh = inhibitors of ATXN2 expression; Potency, µM (doses to about 57 µM), without a hit: at the top dose activity change, negative = inhibition, hits mostly inhibitors; HEK-293 ATXN2-luciferase reporter, luminescence, 24 h; 360,000 compounds, 0.72% hits; note: % is set by controls: 0 for no effect and ±100 for the full control effect; nearly all actives have a fitted effect of over 55% in size
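ATXN2-luciferase reporter cells (luciferase flanked by upstream and downstream ATXN2 gene portions) were treated 24 h at 37 °C with compounds at up to 57 uM. SteadyGlo luminescence gave expression; GF-AFC fluorescence gave viability.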
ATXN viability = cell viability loss in ATXN counter-screen | S2 cells (HEK-293 line with an ATXN2-luciferase reporter) viability, CellTiter-Fluor protease fluorescence, 24 h | Potency, µM (highest dose often 56.7 µM), actives largely listed as cytotoxic | 400,000 compounds, 0.49% hits | AID 651635; note: nearly all actives have a fitted effect of over 40% in size
* hit, by the source's call; [ ] = remark or other dose. Calls come from the whole dose curve; as a rule, active = well fitted curve in the direction sought with a large enough effect; inconclusive = small, poorly fitted or top-dose-only effect, or another doubt; inactive = no such curve, though single readings can be large; an effect the other way counts as inactive or inconclusive. Potency is the fitted concentration of half-maximal effect.

Nc1cc(-c2ccccc2)c[nH]c1=O was read as A549 tox 5.8µM* and Nrf2 inh 7.3µM*.
For COc1ccc(-c2nc3ccccc3c(=O)n2Cc2ccc(CNC(=O)CO)cc2)cc1COc1ccc(NC(C)=O)cc1 the results were A549 tox -16% and Nrf2 inh inconclusive.
`c1ccc2c(CCNc3ccc(Nc4ccncc4)cc3)c[nH]c2c1` gave ATXN2 expr inh 15µM*.
For COc1ccc(-c2nnc(NC(=O)c3ccc(S(=O)(=O)N4COCC4(C)C)cc3)o2)cc1 the results were A549 tox -21%, Nrf2 inh 18µM*, Nrf2 ARE act 0%, ATXN2 expr inh inconclusive and ATXN viability inactive.
Screening O=C(c1ccncc1)N1CCCC(N2CCN(c3cccc(C(F)(F)F)c3)CC2)C1 (configuration not stated) returned A549 tox 4%, Nrf2 inh inconclusive, Nrf2 ARE act 0%, ATXN2 expr inh -16% and ATXN viability inactive.
Screening Nc1c(Cl)ncnc1N/N=C/c1ccnc2ccccc12 returned A549 tox -5%, Nrf2 inh 10%, Nrf2 ARE act 4%, ATXN2 expr inh 10% and ATXN viability inconclusive.
`O=C1Nc2ccccc2Oc2cc([N+](=O)[O-])cc(Oc3ccccc3)c21` gave A549 tox 0%, Nrf2 inh inconclusive, Nrf2 ARE act 8%, ATXN2 expr inh 20% and ATXN viability inactive.
COc1ccccc1NC(=O)c1sc(Cl)nc1C was read as A549 tox -3%, Nrf2 inh 6%, Nrf2 ARE act 11µM* and ATXN viability inactive.
For CC(=O)Nc1ccc(-c2csc(NC(=O)Cc3cccc(F)c3)n2)cc1 the results were A549 tox 3%, Nrf2 inh 21µM*, Nrf2 ARE act 5%, ATXN2 expr inh -37% and ATXN viability inactive.
CCCCNC(=O)CNC(=S)N(Cc1ccccc1)Cc1cccs1 was read as A549 tox -16%, Nrf2 inh 23µM*, Nrf2 ARE act 2%, ATXN2 expr inh 26% and ATXN viability inactive.
`CCN(CC)S(=O)(=O)c1ccc(C(=O)Nc2ccc(Cc3ccncc3)cc2)cc1` gave A549 tox 0%, Nrf2 inh 21µM*, Nrf2 ARE act 1%, ATXN2 expr inh inconclusive and ATXN viability inactive.
`CNc1nc2c(c(=O)n(C)c(=O)n2C)n1Cc1ccccc1` gave A549 tox -16%, Nrf2 inh 7.3µM*, Nrf2 ARE act 1%, ATXN2 expr inh -23% and ATXN viability inactive.
For CN1C=C/C(=C\c2cc[n+](C)c3ccccc23)c2ccccc21 the results were A549 tox inconclusive, Nrf2 inh 5.8µM*, Nrf2 ARE act -1%, ATXN2 expr inh 8.4µM* and ATXN viability inconclusive.
For COc1ccccc1-c1cc(C(F)(F)F)nc(S(=O)(=O)CCCC(=O)Nc2cc(OC)c(OC)c(OC)c2)n1 the results were A549 tox 0%, Nrf2 inh -5%[9.27 µM], Nrf2 ARE act 0%, ATXN2 expr inh 15% and ATXN viability inactive.
Screening CCC[C@H](Nc1nc(-c2ccc(NC(=O)NCC)c(OC)c2)ncc1C)c1cccnc1 returned ATXN2 expr inh -19%.
For COc1ccc(C(=O)Nc2cccc(-c3nc4ncccc4o3)c2C)cc1OC the results were A549 tox inconclusive, Nrf2 inh 18µM*, Nrf2 ARE act 0%, ATXN2 expr inh -13% and ATXN viability inactive.
`COc1cc(/C=C2\SC(=S)N(NC(=O)c3cccnc3)C2=O)ccc1O` gave A549 tox inconclusive, Nrf2 inh -11%, Nrf2 ARE act 0% and ATXN viability 32µM*.
`COc1ccc(C(=O)N(Cc2ccccc2)Cc2cccs2)c(O)c1` gave A549 tox -1% and Nrf2 inh 10%.
`CC(C)(C)C1CCc2c(sc(N)c2C(N)=O)C1` (configuration not stated) gave A549 tox 0%, Nrf2 inh -27%, Nrf2 ARE act 4%, ATXN2 expr inh -10% and ATXN viability inactive.
`Cc1[nH]c2ccccc2c1N=Nc1ccc(F)cc1` gave A549 tox inconclusive, Nrf2 inh 26µM*, Nrf2 ARE act inconclusive, ATXN2 expr inh -31% and ATXN viability inactive.
CC(=O)NN1C(=O)/C(=C\c2ccc(Br)o2)SC1=S was read as A549 tox -7%, Nrf2 inh -12%, Nrf2 ARE act 16µM*, ATXN2 expr inh -28% and ATXN viability inactive.
Screening CN(C)c1nc2cc(Cl)ccc2cc1CN(Cc1ccc2c(c1)OCO2)C(=O)c1ccoc1 returned ATXN viability inactive.
For CCCCCCn1c(=O)c2c(ncn2C)n(C)c1=O the results were ATXN2 expr inh 8% and ATXN viability inactive.
Screening COc1ccc(C2CC(=O)Oc3c(C(CCN4CCCC(C)C4)c4ccc(N(C)C)cc4)c(OC)cc(OC)c32)cc1 (configuration not stated) returned A549 tox inconclusive, Nrf2 inh -1%, Nrf2 ARE act 0%, ATXN2 expr inh -1% and ATXN viability 8.9µM*.
For COc1ccc(-c2nc3ccc(NC(=O)COC(C)=O)cc3c(=O)n2Cc2ccccc2)cc1COc1ccc(NC(C)=O)cc1 the results were A549 tox -6% and Nrf2 inh inconclusive.
`CC1(c2ccc3ccccc3c2)NC(=O)N(CC(=O)N2CCC(C(N)=O)CC2)C1=O` (configuration not stated) gave A549 tox 0%, Nrf2 inh -16%, Nrf2 ARE act 1%, ATXN2 expr inh 3% and ATXN viability inactive.
`Cc1cccc(C)c1-n1nnnc1C1c2ccccc2C(=O)N1CCC(C)C` (configuration not stated) gave Nrf2 ARE act inconclusive, ATXN2 expr inh 7% and ATXN viability inconclusive.
COc1ccc(NS(=O)(=O)c2ccc3oc(SCc4ccc(F)cc4)nc3c2)cc1 was read as A549 tox -5%, Nrf2 inh 18µM*, Nrf2 ARE act 4%, ATXN2 expr inh -13% and ATXN viability inactive.
`O=S(=O)(Nc1ccc(O)c2ccccc12)c1ccc(F)cc1` gave A549 tox -10%, Nrf2 inh -11%, Nrf2 ARE act -3%, ATXN2 expr inh 32µM* and ATXN viability inconclusive.
CCOc1cc(/C=C/c2cc(C(F)(F)F)[nH]c(=O)n2)ccc1O was read as A549 tox inconclusive, Nrf2 inh 21µM*, Nrf2 ARE act 14%[9.22 µM], ATXN2 expr inh inconclusive and ATXN viability inconclusive.
Screening CSc1cc2c(s1)c1cnn(Cc3cccc(O)c3)c(=O)c1n2C returned A549 tox -20% and Nrf2 inh inconclusive.
COC(=O)CN1C(=O)[C@@H]2[C@H](C1=O)[C@@H]1CC(C(=O)OC)=C[C@@H](C(=O)OC)C3C1=C(C(=O)[C@]3(C)NC(=O)c1ccccc1)[C@@H]2C (some centres not stated) was read as A549 tox 0% and Nrf2 inh 3%.
